Inconclusive results are not listed. Calls of active or inactive are those of the source. Unless noted, the call rests on the fitted dose curve; in most records, active means well fitted curve in the direction sought with a large enough effect in the repeat runs; inconclusive means weak or mixed curves; inactive means no such curve, though single readings can be large; an effect the other way counts as inactive or inconclusive.
Tests used:
[1] = qHTS assay to identify small molecule antagonists of the estrogen receptor alpha (ER-alpha) signaling pathway using the BG1 cell line in the presence of 0.1 nM 17-beta-estradiol - cell viability counter screen (AID 1259241); further: nearly all actives have a fitted effect of over 40% in size; further: potency means the concentration at half of the fitted maximal effect
Method in brief: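 In this screen, hormone-deprived VM7Luc4E2 cells were seeded at 4,000 per well, dosed with compound and 0.1 nM estradiol final, and incubated 22 hr at 37C and 5% CO2; fluorogenic live-cell protease signal reported viability.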

[2] = qHTS assay to identify small molecule antagonists of the androgen receptor (AR) signaling pathway using the MDA cell line in the presence of 0.5 nM R1881 - cell viability counter screen (AID 1259242); further: nearly all actives have a fitted effect of over 45% in size; further: potency means the concentration at half of the fitted maximal effect
Method in brief: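 R1881 at 0.5 nM final stimulated MDA-kb2 cells during 16 hr compound treatment at 37C. Cytotoxicity read: CellTiter-Fluor fluorescence after 30 min.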

[3] = qHTS assay to identify small molecule HDAC inhibitors (AID 1259364);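 further: wild-type HCT-116 cells with endogenous class I/II HDAC activity; top concentration of the series differs between compounds; nearly all actives have a fitted effect of over 45% in size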
Method in brief: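 Relative class I and II HDAC activity is taken from the luminogenic signal in HCT-116 cells, with compound exposure 2 hr and reagent development 30 min at room temperature.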

[4] = qHTS assay to identify small molecule HDAC inhibitors - cell viability counter screen (AID 1259365); further: nearly all actives have a fitted effect of over 50% in size; further: potency means the concentration at half of the fitted maximal effect; on activity change, negative = cytotoxicity: series mostly up to about 92 µM
Method in brief: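 Measured quantity is CellTiter-Glo luminescence from wild-type HCT-116 cells after compound incubation of 2hr at 37C, 5% CO2; reagent developed 30min at room temperature.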

[5] = qHTS assay to identify small molecule agonists of the sonic hedgehog signaling (Shh) pathway - cell viability counter screen (AID 1259366); further: nearly all actives have a fitted effect of over 50% in size; further: potency means the concentration at half of the fitted maximal effect
Method in brief: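 In quantitative high-throughput format, 3T3 Gli1-Luc cells were exposed to compounds for 24hr and multiplexed for viability using CellTiter-Fluor, incubated 1hr at 37C before the fluorescence read.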

[6] = qHTS assay to identify small molecule antagonists of the sonic hedgehog signaling (Shh) pathway - cell viability counter screen (AID 1259367); further: nearly all actives have a fitted effect of over 55% in size; further: potency means the concentration at half of the fitted maximal effect
Method in brief: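 Using CellTiter-Fluor, viability of Gli1-Luc reporter 3T3 cells is read by fluorescence in the wells used for the Shh luciferase assay. Treatment lasts 23 hr with conditioned medium, then reagent 1 hr at 37C.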

[7] = qHTS assay to identify small molecule agonists of the sonic hedgehog signaling (Shh) pathway (AID 1259368; calls by dose curve;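 further: NIH/3T3-derived 3T3Gli1-Luc cells carrying a stable Gli1-driven firefly luciferase reporter; series mostly up to about 92 µM; nearly all actives have a fitted effect of over 15% in size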)
Method in brief: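 Mouse fibroblast (NIH/3T3) reporter cells with stably integrated Gli1-Luc were treated 24 hr with compound; firefly luciferase luminescence served as the read-out.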

[8] = qHTS assay to identify small molecule antagonists of the sonic hedgehog signaling (Shh) pathway (AID 1259369; calls by dose curve; further: nearly all actives have a fitted effect of over 45% in size; further: potency means the concentration at half of the fitted maximal effect)
Method in brief: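 Conditioned medium drives Shh signalling in 3T3Gli1-Luc cells; compounds in DMSO co-applied, 24hr at 37 C, then luciferase luminescence.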

[9] = qHTS assay to identify small molecule agonists of the androgen receptor (AR) signaling pathway in the presence of an antagonist - cell viability counter screen (AID 1259379); further: nearly all actives have a fitted effect of over 25% in size; further: potency means the concentration at half of the fitted maximal effect;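 on activity change, negative = cytotoxicity: MDA-kb2 human breast cancer cells carrying an MMTV luciferase reporter; series mostly up to about 92 µM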
Method in brief: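 A CellTiter-Fluor read-out measured viability of MDA-kb2 reporter cells (MMTV promoter with AR and GR response elements). Treatment: nilutamide 3.0uM final with compounds at 15 concentrations, 16 hr, 37C, 0% CO2.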

[10] = qHTS assay to identify small molecule agonists of the estrogen receptor beta (ER-beta) signaling pathway - cell viability counter screen (AID 1259380); further: nearly all actives have a fitted effect of over 30% in size; further: potency means the concentration at half of the fitted maximal effect
Method in brief: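 Cells used were ER-beta-UAS-bla HEK293T in medium with 2% charcoal-stripped FBS. They were treated for 16 hr at 37C. Viability came from CellTiter-Glo luminescence.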

[11] = qHTS assay to identify small molecule antagonists of the estrogen receptor beta (ER-beta) signaling pathway - cell viability counter screen (AID 1259382); further: nearly all actives have a fitted effect of over 55% in size; further: potency means the concentration at half of the fitted maximal effect; on activity change, negative = cytotoxicity: series mostly up to about 92 µM
Method in brief: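 Agonist-stimulated (1nM E2) ER-beta-UAS-bla HEK293T cells are incubated with library compounds for 16 hr at 37C. Cell viability is then assessed in the reporter-assay wells by adding CellTiter-Glo and reading luminescence after 30 min.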

[12] = qHTS assay to identify small molecule agonists or antagonists of the thyroid stimulating hormone receptor (TSHR) signaling pathway - wild type cell line counter screen (AID 1259384; calls by dose curve)
Method in brief: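 Counter screen in untransfected Hek293: compounds (15-point titration, triplicate) plus phosphodiesterase inhibitor Ro20-1724 added after 18 h plating; 30 min RT. Intracellular cAMP via competitive d2/cryptate immunoassay, 1 h incubation.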

[13] = biological target: Thyrotropin receptor (Homo sapiens) (UniProt P16473); assay: qHTS assay to identify small molecule antagonists of the thyroid stimulating hormone receptor (TSHR) signaling pathway (AID 1259385; calls by dose curve; further: nearly all actives have a fitted effect of over 20% in size; further: potency means the concentration at half of the fitted maximal effect)
Sequence of Thyrotropin receptor (Homo sapiens) (P16473 whole entry, looked up): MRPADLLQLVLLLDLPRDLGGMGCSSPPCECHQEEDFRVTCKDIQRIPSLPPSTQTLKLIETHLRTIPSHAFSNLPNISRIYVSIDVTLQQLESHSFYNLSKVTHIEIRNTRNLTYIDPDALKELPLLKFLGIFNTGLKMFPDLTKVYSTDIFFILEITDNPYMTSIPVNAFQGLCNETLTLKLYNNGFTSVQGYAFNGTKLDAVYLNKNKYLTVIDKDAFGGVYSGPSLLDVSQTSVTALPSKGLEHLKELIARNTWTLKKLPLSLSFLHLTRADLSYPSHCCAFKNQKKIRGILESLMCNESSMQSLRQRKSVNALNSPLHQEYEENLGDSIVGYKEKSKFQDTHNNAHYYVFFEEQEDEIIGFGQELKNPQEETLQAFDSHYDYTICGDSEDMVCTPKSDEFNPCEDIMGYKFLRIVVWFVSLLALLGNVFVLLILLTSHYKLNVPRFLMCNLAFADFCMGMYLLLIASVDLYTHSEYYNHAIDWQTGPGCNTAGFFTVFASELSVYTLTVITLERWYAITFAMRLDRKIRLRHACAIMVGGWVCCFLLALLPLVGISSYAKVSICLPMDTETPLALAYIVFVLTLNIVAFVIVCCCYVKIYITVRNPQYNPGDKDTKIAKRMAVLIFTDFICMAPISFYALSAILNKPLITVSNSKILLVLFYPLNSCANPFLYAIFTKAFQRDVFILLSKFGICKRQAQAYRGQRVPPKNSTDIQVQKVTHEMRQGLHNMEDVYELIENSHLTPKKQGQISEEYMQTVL
Method in brief: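 Antagonist mode: compound-treated TSHR-expressing HEK293 cells were stimulated with 1.5 ng/mL TSH (final) in presence of Ro20-1724 for 30 min at RT. HTRF cAMP detection after 1 h; each compound tested at 15 concentrations, triplicate.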

[14] = biological target: Estrogen receptor beta (Homo sapiens) (UniProt Q92731); assay: qHTS assay to identify small molecule agonists of the estrogen receptor beta (ER-beta) signaling pathway (AID 1259377; active means well fitted activation curve with a large enough effect in the signal ratio in the repeat runs, not every such curve was filed as active; the % refers to the signal ratio)
Sequence of Estrogen receptor beta (Homo sapiens) (Q92731 whole entry, looked up): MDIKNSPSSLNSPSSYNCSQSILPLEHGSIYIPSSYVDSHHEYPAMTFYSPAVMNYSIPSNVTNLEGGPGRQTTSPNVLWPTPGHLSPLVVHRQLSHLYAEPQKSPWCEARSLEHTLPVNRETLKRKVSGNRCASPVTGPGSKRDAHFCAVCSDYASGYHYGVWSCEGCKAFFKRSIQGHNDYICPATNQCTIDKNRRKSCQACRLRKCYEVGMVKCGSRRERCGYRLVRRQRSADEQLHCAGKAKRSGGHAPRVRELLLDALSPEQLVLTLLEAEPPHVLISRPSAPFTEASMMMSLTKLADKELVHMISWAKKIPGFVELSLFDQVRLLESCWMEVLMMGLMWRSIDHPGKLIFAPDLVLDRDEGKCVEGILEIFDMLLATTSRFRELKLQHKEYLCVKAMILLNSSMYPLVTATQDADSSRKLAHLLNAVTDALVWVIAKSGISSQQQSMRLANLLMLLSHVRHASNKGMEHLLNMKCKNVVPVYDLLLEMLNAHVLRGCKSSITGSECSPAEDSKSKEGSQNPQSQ
Method in brief: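 Reporter cells (HEK293T, ER-beta-UAS-bla) receive compounds or DMSO after a 6 hr pre-incubation. They then incubate 16 hr at 37C/5% CO2, and fluorescence from LiveBLAzer B/G substrate is measured after 2 hours at room temperature.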

[15] = biological target: Estrogen receptor beta (Homo sapiens) (UniProt Q92731); assay: qHTS assay to identify small molecule antagonists of the estrogen receptor beta (ER-beta) signaling pathway (AID 1259378; active means well fitted inhibition curve with a large enough effect in the signal ratio in the repeat runs, not every such curve was filed as active; the % refers to the signal ratio)
Method in brief: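 Antagonist mode: compounds added to beta-lactamase reporter HEK293T ER-beta-UAS cells stimulated with E2 (1nM final), 16 hr at 37C. LiveBLAzer B/G FRET substrate, 2 hours room temperature, fluorescence read-out.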

[16] = biological target: Estrogen receptor (Homo sapiens) (UniProt P03372); assay: qHTS assay to identify small molecule agonists of the estrogen receptor alpha (ER-alpha) signaling pathway in the presence of an antagonist (AID 1259383; calls by dose curve; further: top concentration of the series differs between compounds; nearly all actives have a fitted effect of over 15% in size)
Sequence of Estrogen receptor (Homo sapiens) (P03372 whole entry, looked up): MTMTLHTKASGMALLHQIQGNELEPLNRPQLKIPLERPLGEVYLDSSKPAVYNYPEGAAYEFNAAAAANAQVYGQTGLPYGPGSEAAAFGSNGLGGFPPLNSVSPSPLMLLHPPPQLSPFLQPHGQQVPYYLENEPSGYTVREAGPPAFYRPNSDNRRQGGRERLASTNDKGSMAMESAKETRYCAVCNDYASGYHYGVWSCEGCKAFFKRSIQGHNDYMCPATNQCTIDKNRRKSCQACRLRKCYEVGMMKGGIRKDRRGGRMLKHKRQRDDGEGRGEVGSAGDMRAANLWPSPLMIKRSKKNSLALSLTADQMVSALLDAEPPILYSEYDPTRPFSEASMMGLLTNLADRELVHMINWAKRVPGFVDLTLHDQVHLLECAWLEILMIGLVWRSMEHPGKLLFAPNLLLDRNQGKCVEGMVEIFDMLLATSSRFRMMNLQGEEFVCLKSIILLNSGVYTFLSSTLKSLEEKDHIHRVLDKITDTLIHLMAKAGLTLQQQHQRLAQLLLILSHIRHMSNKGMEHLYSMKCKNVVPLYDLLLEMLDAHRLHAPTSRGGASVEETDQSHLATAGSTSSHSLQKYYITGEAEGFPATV
Method in brief: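 Using VM7Luc4E2 cells seeded 24hr before treatment, antagonist ICI-182,780 (10.0nM final) was added, followed by compounds at 15 concentrations. Plates incubated 22hr; ONE-Glo luminescence quantified reporter activity.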

[17] = qHTS assay to identify small molecule phospholipidosis (PLD) inducers (AID 1259344; active means well fitted curve in the direction sought with a large enough effect; an effect the other way counts as inactive or inconclusive)
Method in brief: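 Fluorescent phospholipid staining (LipidTOX Red) measured by automated microscopy in fixed HepG2 cells after 24 h treatment; nuclei counterstained with Hoechst 33342; amiodarone as reference inducer.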
On the % scale 0 is the no-effect control and ±100 the full control effect.

Clc1c(Cl)c(Cl)c(Cl)c(Cl)c1Cl
inactive: activity change, negative = cytotoxicity [1] 2.59% [at 8.39 µM] | viability change, negative = cytotoxic [2] 0.413% [at 8.39 µM] | activity change, negative = inhibition [3] 1.74% [at 8.39 µM] | activity change, negative = cytotoxicity [4] 0.165% [at 8.39 µM] | viability change, negative = cytotoxic [5] 1.7% [at 8.39 µM] | viability change, negative = cytotoxic [6] 2.78% [at 8.39 µM] | activity change [7] -0.252% [at 8.39 µM, stronger effect = higher value] | activity change, negative = inhibition [8] 3.84% [at 8.39 µM] | activity change, negative = cytotoxicity [9] 1.03% [at 8.39 µM] | activity change, negative = cytotoxicity [10] 0.531% [at 8.39 µM] | activity change, negative = cytotoxicity [11] 8.34% [at 8.39 µM] | cAMP activity change [12] -1.12% [at 8.39 µM, stronger effect = higher value] | activity change, negative = inhibition [13] 2.16% [at 8.39 µM]

[O-][Cl+3]([O-])([O-])O
inactive: Potency [1] | Potency [2] | Potency [3] | Potency [4] | Potency [5] | Potency [6] | Potency [7] | Potency [8] | Potency [14] | Potency [15] | Potency [9] | Potency [10] | Potency [11]

O=P(Cl)(Cl)Cl
inactive: Potency [1] | Potency [2] | Potency [3] | Potency [4] | Potency [5] | Potency [6] | Potency [7] | Potency [8] | Potency [9] | Potency [10] | Potency [11] | Potency [16] | Potency [12] | Potency [13]

N#CCCl
inactive: Potency [1] | Potency [2] | Potency [3] | Potency [4] | Potency [5] | Potency [6] | Potency [7] | Potency [8] | Potency [16] | Potency [12] | Potency [13]
active: Potency [10] 25.4 µM

CCN(CC)Cc1nccn1-c1ccc([N+](=O)[O-])cc1C(=O)c1ccccc1Cl
inactive: Potency [1] | Potency [2] | PLD induction [17] 0.825% [at 7.66 µM] | Potency [3] | Potency [4] | Potency [7] | Potency [8] | Potency [14] | Potency [9] | Potency [10] | Potency [11] | Potency [12] | Potency [13]

O=[N+]([O-])[O-].[Tl+]
active: Potency [10] 0.346 µM
inactive: Potency [1] | Potency [2] | Potency [3] | Potency [4] | Potency [5] | Potency [6] | Potency [7] | Potency [9] | Potency [11] | Potency [12] | Potency [13]

Cc1cc2c3c(c1)C(c1ccccc1)=N[C@@H](NC(=O)c1ccncc1)C(=O)N3CC2
inactive: Potency [1] | Potency [2] | Potency [3] | Potency [4] | Potency [5] | Potency [6] | Potency [7] | Potency [14] | Potency [15] | Potency [9] | Potency [10] | Potency [11] | Potency [16] | Potency [12] | Potency [13]

CCC(C)Br (stereo not given)
inactive: Potency [1] | Potency [2] | Potency [3] | Potency [4] | Potency [5] | Potency [6] | Potency [7] | Potency [8] | Potency [14] | Potency [15] | Potency [9] | Potency [10] | Potency [11] | Potency [12] | Potency [13]

CC1(C)[C@H](/C=C2\CCSC2=O)[C@@H]1C(=O)OCc1coc(Cc2ccccc2)c1
inactive: Potency [1] | Potency [2] | Potency [3] | Potency [4] | Potency [5] | Potency [6] | Potency [7] | Potency [14] | Potency [15] | Potency [9] | Potency [10] | Potency [11] | Potency [16] | Potency [12]
active: Potency [8] 12.2 µM

Cc1c([N+](=O)[O-])cc2c(c1[N+](=O)[O-])C(C)(C)CC2(C)C
inactive: Potency [1] | Potency [2] | Potency [3] | Potency [4] | Potency [5] | Potency [6] | Potency [7] | Potency [8] | Potency [14] | Potency [9] | Potency [10] | Potency [11] | Potency [16] | Potency [12] | Potency [13]

C[N+]1(C)[C@@H]2CC[C@H]1CC(OC(=O)C(CO)c1ccccc1)C2 (stereo not given in full)
inactive: Potency [1] | Potency [2] | outcome [17] | Potency [3] | Potency [5] | Potency [6] | Potency [7] | Potency [14] | Potency [15] | Potency [9] | Potency [10] | Potency [11] | Potency [12] | Potency [13]

NC(=O)C(Cl)Cl
inactive: Potency [1] | Potency [2] | Potency [3] | Potency [4] | Potency [5] | Potency [6] | Potency [7] | Potency [8] | Potency [14] | Potency [15] | Potency [9] | Potency [10] | Potency [11]

CSC(C)(C)/C=N/O
inactive: Potency [1] | Potency [2] | Potency [3] | Potency [4] | Potency [5] | Potency [6] | Potency [7] | Potency [8] | Potency [9] | Potency [11] | Potency [16] | Potency [12] | Potency [13]

N#Cc1c[nH]cc1-c1cccc2c1OC(F)(F)O2
inactive: Potency [1] | Potency [2] | Potency [3] | Potency [4] | Potency [5] | Potency [6] | Potency [7] | Potency [16] | Potency [12] | Potency [13]
active: Potency [10] 21.7 µM

Clc1cc(Cl)c(-c2cc(Cl)c(Cl)cc2Cl)cc1Cl
inactive: Potency [1] | Potency [2] | Potency [3] | Potency [4] | Potency [5] | Potency [6] | Potency [7] | Potency [8] | Potency [9] | Potency [10] | Potency [11] | Potency [12]

O=[N+]([O-])c1cc(C(F)(F)F)c(Cl)c([N+](=O)[O-])c1Nc1ncc(C(F)(F)F)cc1Cl
inactive: Potency [3] | Potency [7]
active: Potency [1] 21.7 µM | Potency [2] 4.86 µM | Potency [4] 54.5 µM | Potency [5] 4.33 µM | Potency [6] 6.11 µM | Potency [8] 3.86 µM | Potency [9] 6.11 µM | Potency [10] 6.86 µM | Potency [11] 8.63 µM | Potency [13] 61.1 µM

O=S(=O)(O)F
inactive: Potency [1] | Potency [2] | Potency [3] | Potency [4] | Potency [5] | Potency [6] | Potency [7] | Potency [8] | Potency [14] | Potency [15] | Potency [9] | Potency [10] | Potency [11] | Potency [12] | Potency [13]

CN1C(=O)[C@@H](NC(=O)c2cc3ccccc3[nH]2)N=C(c2ccccc2)c2ccccc21
inactive: Potency [1] | Potency [2] | outcome [17] | Potency [3] | Potency [4] | Potency [6] | Potency [7] | Potency [8] | Potency [9] | Potency [10] | Potency [11] | Potency [12] | Potency [13]

— PubChem BioAssay (Tox21)
